From PubChem BioAssay (NCI)
About 83,000 compounds went through this panel and 20% of them were active in at least one assay; those are over-represented in the sample as a whole.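 For each line, cells grew in 96-well plates with the test compound present at a single concentration for 48 hours.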 A number with no mark means an inactive call. Calls of active or inactive are those of the source. Rule for the calls: active = growth percent below 10; inactive = the rest.

Test system: HL-60(TB) leukemia
Assay: NCI-60 one-dose screen, 48 h (100 = growth as untreated, 0 = no growth, -100 = all killed)
Details: 10 µM unless noted

Row | Compound | growth
1 | Nc1ncnc2c1ccn2-c1cccc(NC(=O)c2cccc(C(F)(F)F)c2)c1 | 104%
2 | COc1ccc(/C(C)=C(\c2ccc(Cl)cc2)c2ccc(OCCN3CCCCC3)cc2)cc1F | -14% (active)
3 | COc1ccc(Cn2c(Br)c3c(c2Br)-c2nc(NC(=O)c4ccc(OC)cc4)sc2CC3)cc1 | 75.9%
